“And” between values parts separate entries of the source, which are not always exact repeats. Identical values can stand only once. The source made the active and inactive calls.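 Rule for the calls, unless noted: active = compounds killing one labelled cell type while sparing the other, by normalised counts and ratio limits, not self-fluorescent; inactive = the rest.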
Tests used:
[1] = liver-stage malaria parasite growth inhibition, primary screen, cell-based, HepG2, luciferase luminescence, HepG2 viability (AID 624349; in the data active = parasite load remaining mostly below about 12%, no sharp cut-off; inactive = mostly above about 10%;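 note: 100% = mean of DMSO negative control wells on the same plate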); conditions: P. berghei liver stage in HepG2, luciferase luminescence, concentration not given here; parasite load remaining: stronger effect = lower value; viability: measured here: HepG2 viability without parasites
[2] = differential killing of epithelial or mesenchymal cells, primary screen, imaging, PC-3E GFP, TEM4-18 mCherry, co-culture (AID 1345086); conditions: imaging cell counts, at 1 µM; for red/green cell ratio (normalised): actives lie on both sides, counts scaled to control wells, 1 = unselective;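 for all read-outs here: cells exposed to compound for 72 h before imaging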;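 for red/green cell ratio (normalised): normalised mesenchymal count divided by normalised epithelial count so high means epithelial killing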
[3] = sensitizers of A549 cells to miR-34 induction, primary screen, imaging, A549 dox-inducible miR-34, nuclei and caspase counts (AID 1347080;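 active = compounds whose cell count with miR-34 switched on is under 0.7 times the count with it off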); conditions: A549 miR-34 inducible, Hoechst nuclei count, 48 h
[4] = molecular target: NAD(+) hydrolase SARM1 (Homo sapiens) (UniProt Q6SZW1); assay: SARM1 TIR NADase inhibitors, cell lysate, NAD-Glo luminescence (AID 1508614;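 active = compound whose remaining NAD level is above about 45 nM, limit read from the data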;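 note: higher remaining NAD means stronger inhibition of SARM1 NADase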); conditions: SAM-TIR HEK293T lysate NADase, at 1 µM, stronger effect = higher value
[5] = molecular target: Mitogen-activated protein kinase 7 (Homo sapiens) (UniProt Q13164); assay: ERK5 transactivation activators in reporter cells, primary screen, cell-based, HTS (AID 1508626;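 active = luciferase signal above three times the same-plate solvent-only control wells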;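 note: luciferase driven by Gal4-ERK5 fusion binding five Gal4 sites before minimal TATA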); conditions: HeLa Gal4-ERK5 transactivation, 18 h, at 5 µM, stronger effect = higher value
[6] = measured here: epithelial PC-3E GFP cell survival
[7] = measured here: mesenchymal TEM4-18 mCherry cell survival
[8] = stronger effect = lower value, cell number ratio, induced over uninduced
[9] = measured here: relative caspase fold change +Dox/-Dox
[10] = measured here: total cells with miR-34 induction, stronger effect = lower value
[11] = measured here: total cells without miR-34 induction

Sequence of Mitogen-activated protein kinase 7 (Homo sapiens) (Q13164 whole entry, looked up, the tested form may be a part): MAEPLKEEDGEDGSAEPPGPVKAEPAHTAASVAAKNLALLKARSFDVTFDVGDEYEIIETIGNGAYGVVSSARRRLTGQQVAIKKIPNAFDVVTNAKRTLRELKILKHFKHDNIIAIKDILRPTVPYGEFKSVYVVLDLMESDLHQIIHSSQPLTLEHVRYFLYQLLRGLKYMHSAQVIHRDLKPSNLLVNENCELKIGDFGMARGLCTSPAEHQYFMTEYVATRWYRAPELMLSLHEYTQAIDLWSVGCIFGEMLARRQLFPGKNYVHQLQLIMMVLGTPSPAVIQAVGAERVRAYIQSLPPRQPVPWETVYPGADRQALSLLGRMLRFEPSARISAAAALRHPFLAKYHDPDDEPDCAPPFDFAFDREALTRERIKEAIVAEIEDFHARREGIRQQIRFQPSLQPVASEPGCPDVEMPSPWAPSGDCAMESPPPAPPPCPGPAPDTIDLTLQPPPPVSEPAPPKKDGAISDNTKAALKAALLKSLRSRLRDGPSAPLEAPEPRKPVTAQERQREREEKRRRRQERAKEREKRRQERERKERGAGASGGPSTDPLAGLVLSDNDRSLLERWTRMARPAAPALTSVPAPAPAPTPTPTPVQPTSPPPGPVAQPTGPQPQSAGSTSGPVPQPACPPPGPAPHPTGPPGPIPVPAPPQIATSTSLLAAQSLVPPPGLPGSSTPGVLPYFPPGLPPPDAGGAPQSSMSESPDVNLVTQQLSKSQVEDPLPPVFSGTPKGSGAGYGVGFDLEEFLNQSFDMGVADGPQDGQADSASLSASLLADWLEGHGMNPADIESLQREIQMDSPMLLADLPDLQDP
Sequence of NAD(+) hydrolase SARM1 (Homo sapiens) (Q6SZW1 whole entry, looked up, the tested form may be a part): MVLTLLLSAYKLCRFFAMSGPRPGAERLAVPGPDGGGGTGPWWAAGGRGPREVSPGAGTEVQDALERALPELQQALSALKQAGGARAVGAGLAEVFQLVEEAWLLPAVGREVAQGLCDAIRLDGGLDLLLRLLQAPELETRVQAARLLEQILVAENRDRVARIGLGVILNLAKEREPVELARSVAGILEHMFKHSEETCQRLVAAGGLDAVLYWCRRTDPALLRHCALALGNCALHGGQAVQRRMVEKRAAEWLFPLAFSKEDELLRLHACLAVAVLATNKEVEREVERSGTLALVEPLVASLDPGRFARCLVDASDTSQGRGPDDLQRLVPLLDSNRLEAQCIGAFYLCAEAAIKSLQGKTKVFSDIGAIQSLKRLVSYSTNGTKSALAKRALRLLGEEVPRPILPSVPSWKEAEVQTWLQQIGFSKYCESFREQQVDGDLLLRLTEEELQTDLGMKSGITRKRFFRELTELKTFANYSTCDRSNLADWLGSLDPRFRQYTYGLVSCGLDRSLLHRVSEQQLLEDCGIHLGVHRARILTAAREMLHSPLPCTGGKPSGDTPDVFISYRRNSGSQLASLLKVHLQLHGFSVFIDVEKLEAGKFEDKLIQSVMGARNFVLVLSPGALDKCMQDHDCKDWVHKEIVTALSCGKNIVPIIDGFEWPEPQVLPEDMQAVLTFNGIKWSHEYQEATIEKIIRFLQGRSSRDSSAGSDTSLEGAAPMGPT

| Compound | parasite load remaining [1] | viability [1] | red/green cell ratio (normalised) [2] | normalised cell number [2, 6] | normalised cell number [2, 7] | fold change [3, 8] | fold change [3, 9] | cell count [3, 10] | cell count [3, 11] | remaining NAD [4] | luciferase signal [5] |
| --- | --- | --- | --- | --- | --- | --- | --- | --- | --- | --- | --- |
| O=C(O)CC(O)(CC(=O)O)C(=O)O | 61.3% (inactive) | 186% | 1 (inactive) | 1.06 | 1.06 | 0.829 (inactive) | 6.46 | 11100 | 13400 | 10 nM (inactive) | 52 AU (inactive) |
| CC(C)(CO)C(O)C(=O)NCCCO (stereo not given) | 56.4% (inactive) | 105% | 1.08 (inactive) and 0.9 (inactive) | 1.14 and 1.02 | 1.23 and 0.92 | 0.911 (inactive) | 4.72 | 11800 | 13000 | – | 68 AU (inactive) |
| CCOC(=O)COc1ccc2c(=O)cc(-c3ccccc3)oc2c1 | – | – | 0.96 (inactive) | 0.88 | 0.85 | 0.922 (inactive) | 0.974 | 8170 | 8860 | 10 nM (inactive) | – |
| CN(C)[C@@H]1C(=O)C(C(=O)NCN2CCCC2)=C(O)[C@@]2(O)C(=O)C3=C(O)c4c(O)cccc4[C@@](C)(O)[C@H]3C[C@@H]12 | 26.9% (inactive) | 99.8% | 0.9 (inactive) | 1.09 | 0.97 | 0.855 (inactive) | 4.3 | 11700 | 13600 | 10 nM (inactive) | 112 AU (inactive) |

— PubChem BioAssay
